These results are taken from PubChem BioAssay (NCI).

Structures are written as SMILES. Where “and” joins values, the source holds several entries; their conditions need not be identical. Equal values may be shown once. This is part of a sample that, as a whole, favours compounds with a hit. Of some 83,000 tested, about 20% had one in any assay.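 Activity criterion: percent growth below 10, measured after cells in 96-well plates were exposed to a single compound concentration for 48 hours.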 Calls of active or inactive are those of the source.

The test system of the assay is MDA-MB-468 breast. Nature of the assay: NCI-60 one-dose screen, 48 h (100 = growth as untreated, 0 = no growth, -100 = all killed). Conditions: 10 µM unless noted.
Take `Cc1ccc(CCC(=O)Nc2ncc(Cc3cc(Cl)ccc3Cl)s2)o1`: the growth was 7.55% (active).

For `COc1cc(OC)c(/C=C/C(=O)c2c(O)cc(OC)c(C3CCN(C)CC3)c2OC)c(OC)c1`, the growth is -91.1% (active). Regarding `COc1ccc(/C(C)=C(\c2ccc(OCCN3CCOCC3)cc2)c2ccc(OC(=O)C3CCCCC3)cc2)cc1`, the growth is 116% (inactive). As to `O=C(/C=C/c1ccc(Cl)cc1)c1ccc(Nc2nc(NCCO)nc(N3CCOCC3)n2)cc1`, the growth was 69.4% (inactive). The same measure for `CCCO/N=C/c1ccccn1`: 115% (inactive) and 120% (inactive); for `COc1ccc(/C=C/c2nnc(/C=C/c3ccc(OC)c(OC)c3)o2)cc1OC`: 19% (inactive).
